Compounds with a hit are over-represented: about 7.4% of the library has one in this group of screens.
NIH3T3 tox: NIH 3T3 cell cytotoxicity; actives 4.3% (n = 94,000); NIH 3T3 viability, CellTiter-Glo ATP luminescence, 48-72 h; Potency, µM (doses to about 96.7 µM), actives largely listed as inhibitors; AID 1345082; also: nearly all actives have a fitted effect of over 55% in size
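Luminescent ATP readout (CellTiter-Glo, 10 min RT) after 48 or 72 hr compound exposure of NIH 3T3 cells seeded at 400 cells/well in 1536-well format; quantitative HTS.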
SNCA viab count: reduces viability of HEK-293 SNCA reporter cells; Potency, µM (highest dose often 57.1 µM), hits mostly cytotoxic; actives 0.12% (n = 150,000); HEK-293-SNCA-luc viability, GF-AFC fluorescence, 24 h; also: nearly all actives have a fitted effect of over 30% in size
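Cytotoxicity counterscreen: after 24 h compound treatment of genome-edited SNCA-luciferase HEK-293 cells, live-cell protease substrate GF-AFC read by fluorescence after 30 min; activity scaled between DMSO (0%) and medium-only (-100%), curves Hill-fitted.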
HEK cytotox: HEK 293 cell cytotoxicity | actives 6.6% (n = 94,000) | AID 1345083 | HEK 293 viability, ATP luminescence (CellTiter-Glo), 48-72 h | Potency, µM (titrated, usually from 115 µM), usual class: inhibitors; also: nearly all actives have a fitted effect of over 60% in size
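Cytotoxicity was scored by loss of ATP-coupled luminescence (CellTiter-Glo) in HEK 293 cells. Compound treatment ran 48 or 72 hr at 37 degree Celsius, 5% CO2, 95% humidity.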
Luciferase inh: Photinus pyralis luciferase inhibition | P08659 | purified P. pyralis luciferase, luminescence, biochemical | Potency, µM (series often up to 115 µM), hits mostly inhibitors | actives 2.5% (n = 76,000) | AID 1347043; also: nearly all actives have a fitted effect of over 65% in size
Target sequence (P08659 whole entry, looked up): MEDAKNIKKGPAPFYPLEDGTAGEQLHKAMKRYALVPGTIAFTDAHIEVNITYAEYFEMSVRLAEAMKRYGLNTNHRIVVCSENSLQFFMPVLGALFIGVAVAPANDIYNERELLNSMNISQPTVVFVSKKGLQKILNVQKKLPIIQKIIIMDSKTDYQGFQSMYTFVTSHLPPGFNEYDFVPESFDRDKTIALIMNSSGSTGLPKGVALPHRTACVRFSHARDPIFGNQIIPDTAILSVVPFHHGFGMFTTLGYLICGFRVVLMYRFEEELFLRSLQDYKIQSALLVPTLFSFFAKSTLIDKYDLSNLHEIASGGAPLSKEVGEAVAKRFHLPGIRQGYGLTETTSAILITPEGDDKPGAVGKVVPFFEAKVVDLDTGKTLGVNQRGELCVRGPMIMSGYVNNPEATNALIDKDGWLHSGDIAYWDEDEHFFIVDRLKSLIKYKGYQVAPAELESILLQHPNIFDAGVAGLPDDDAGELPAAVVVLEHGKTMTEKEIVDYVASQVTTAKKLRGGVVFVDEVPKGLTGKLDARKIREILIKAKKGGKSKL
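Purified P. pyralis luciferase (10nM final) in 50mM Tris acetate pH 7.5, 10mM Mg acetate, 0.01% Tween-20, 0.05% BSA with 10uM D-luciferin and 10uM ATP. Compounds titrated qHTS. Luminescence imaged on CCD.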
hNpr1 antagonist: blocks ANP-stimulated signaling of human Npr1 receptor; Potency, µM (series often up to 46.3 µM), most hits filed as inhibitors; actives 1.6% (n = 76,000); HEK293 hNpr1 GloSensor cGMP, ANP-stimulated luminescence; P16066; calls by dose curve; also: nearly all actives have a fitted effect of over 60% in size
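HEK293 cells stably expressing human Npr1 and cGMP GloSensor pGS-40F, loaded 2 h with 2% GloSensor reagent, given compound 30 min at room temperature. Luminescence read before and 20 min after 0.1 nM hNppA.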
SNCA expr inhib: reduces expression of the alpha-synuclein gene. actives 0.17% (n = 140,000). Potency, µM (titrated, usually from 57.2 µM), actives largely listed as inhibitors. HEK-293 SNCA-luciferase knock-in, luminescence, 24 h; also: nearly all actives have a fitted effect of over 45% in size
Each line names hits and unclear results; the compound was inactive in the other large screens; ! = a repeat was not active. Unless noted, calls follow the shape of the dose curve; as a rule, active = well fitted curve in the direction sought with a large enough effect; inconclusive = small, poorly fitted or top-dose-only effect, or another doubt; inactive = no such curve, though single readings can be large; an effect the other way counts as inactive or inconclusive.

CCOC(=O)[C@H]1CN(C(=O)OCC(C)(C)C)[C@]2(C)C(=O)N(CC3CC3)c3ccccc3[C@H]12	NIH3T3 tox inconclusive, HEK cytotox inconclusive, SNCA expr inhib inconclusive (no result: Luciferase inh, hNpr1 antagonist)
C[C@@]12OC(=O)[C@]1([C@@H](O)[C@@H]1C=CCCC1)NC(=O)[C@H]2CCCl	SNCA viab count inconclusive, SNCA expr inhib 0.14µM (no result: NIH3T3 tox, HEK cytotox, Luciferase inh, hNpr1 antagonist)
COc1cc2c(cc1OCc1ccccc1)NC(=O)C21CCN(c2cnccn2)CC1	NIH3T3 tox 79µM, HEK cytotox 63µM
Fc1cc(F)c2c(c1)[C@H]1C=CC[C@H]1C(c1cccnc1)N2 (stereo partly drawn)	none (no result: NIH3T3 tox, HEK cytotox, Luciferase inh, hNpr1 antagonist, SNCA expr inhib)
CCOC(=O)[C@H]1CN(C(=O)CCc2ccccc2)[C@]2(C)C(=O)N(CCOC(C)=O)c3ccccc3[C@H]12	HEK cytotox 89.1µM (no result: SNCA viab count, Luciferase inh, hNpr1 antagonist, SNCA expr inhib)
O=C(Cc1ccc(F)cc1Cl)N1C[C@H]2CC[C@@H]1CN(Cc1cccnc1)C2	HEK cytotox 35µM, hNpr1 antagonist inconclusive
Cn1nc(C2CCCCC2)cc1[C@H]1CN2CC[C@H]1C[C@@H]2CNC(=O)c1ccc2c(c1)OCO2	NIH3T3 tox inconclusive, HEK cytotox inconclusive
Cc1ccc(C(=O)NC[C@H]2C[C@@H]3CCN2C[C@@H]3c2cc(-c3cccs3)nn2C)cc1	NIH3T3 tox 112µM, HEK cytotox inconclusive
COc1ccc(OC)c(S(=O)(=O)NC[C@H]2C[C@@H]3CCN2C[C@@H]3c2cc(-c3cccs3)nn2C)c1	NIH3T3 tox 79.4µM, HEK cytotox inconclusive
Cc1nc(-c2ccccc2Br)cc([C@H]2CN3CC[C@H]2C[C@@H]3CNC(=O)Nc2ccccc2)n1	NIH3T3 tox inconclusive, HEK cytotox 79µM, Luciferase inh inconclusive
Cn1nc(C2CCCCC2)cc1[C@H]1CN2CC[C@H]1C[C@@H]2CNC(=O)Nc1cccc(C#N)c1	NIH3T3 tox inconclusive, HEK cytotox inconclusive
C=C1CC[C@H]2[C@@H](/C=C(\C)C(=O)[C@@]3(OC(C)=O)C[C@H](C)[C@H](OC(=O)c4ccccc4)[C@@H]3[C@H]1OC(C)=O)C2(C)C	none (no result: NIH3T3 tox, HEK cytotox, Luciferase inh, hNpr1 antagonist, SNCA expr inhib)
COc1ncccc1-c1cnc2[nH]cc(CC(=O)N3CCN(C)CC3)c2c1	NIH3T3 tox inconclusive
CCOC(=O)[C@H]1CN([S+](=O)([O-])c2cccs2)[C@]2(C)C(=O)N(CCOC)c3ccccc3[C@H]12	NIH3T3 tox inconclusive (no result: Luciferase inh, hNpr1 antagonist)
C#C[C@H]1CN2CC[C@H]1C[C@@H]2COC(=O)NCCC	HEK cytotox inconclusive
CCOC(=O)[C@H]1CN(C(=O)Nc2ccc3c(c2)OCO3)[C@]2(C)C(=O)N(CC3CC3)c3ccccc3[C@H]12	NIH3T3 tox inconclusive, HEK cytotox 35.5µM (no result: Luciferase inh, hNpr1 antagonist)
COc1ncc(-c2cc3c(cc2OC)C2(CCN(C(C)=O)CC2)C(=O)N3)cn1	NIH3T3 tox 45µM
CCOP(=O)(OCC)Oc1ccc2c(C)cc(=O)oc2c1	none (no result: NIH3T3 tox, HEK cytotox, Luciferase inh, hNpr1 antagonist, SNCA expr inhib)
CC(C)CN1Cc2ccccc2-n2ccnc2C12CCN(C(=O)C(C)C)CC2	HEK cytotox inconclusive
COc1cc2c(cc1OCC1CCCC1)N([S+](=O)([O-])c1ccc(Oc3ccccc3)cc1)CC21CCN(CC(=O)O)CC1	NIH3T3 tox inconclusive, HEK cytotox inconclusive
O=C1Nc2ccccc2C12CCN(CC1CC1)CC2	none (no result: Luciferase inh, hNpr1 antagonist)
CCOC(=O)[C@H]1CN(C(=O)NC2CCCC2)[C@]2(C)C(=O)N(C)c3ccccc3[C@H]12	HEK cytotox inconclusive (no result: Luciferase inh, hNpr1 antagonist)
CN1CCN(C(=O)Cc2c[nH]c3ncc(-c4cccc(OC(F)(F)F)c4)cc23)CC1	NIH3T3 tox 79.4µM, HEK cytotox inconclusive
CCOC(=O)[C@H]1CN(C(=O)c2ccc3c(c2)OCO3)[C@]2(C)C(=O)N(CC3CC3)c3ccccc3[C@H]12	NIH3T3 tox inconclusive, HEK cytotox inconclusive (no result: Luciferase inh, hNpr1 antagonist)
COc1cc2c(cc1Oc1ccccc1)NC(=O)C21CCN(Cc2nccn2C)CC1	NIH3T3 tox inconclusive, HEK cytotox 100µM
C/C=C(/C)C1C=CC2CC(C)CC(C)C2C1/C(O)=C1\C(=O)NC(CC(C)(O)C(=O)O)C1=O (stereo not drawn)	none (no result: NIH3T3 tox, HEK cytotox, Luciferase inh, hNpr1 antagonist, SNCA expr inhib)
O=C(c1ccccc1)N1C[C@@H]2C[C@H](C1)c1ccc(-c3ccc(Cl)cc3)c(=O)n1C2	NIH3T3 tox 63µM, HEK cytotox inconclusive
COc1cc2c(cc1OCc1ccccc1)NC(=O)C21CCN(c2nc(C)cnc2C)CC1	NIH3T3 tox inconclusive, HEK cytotox 35µM
COc1ccc(CNC[C@H]2C[C@@H]3CCN2C[C@@H]3c2cc(-c3ccc4ccccc4c3)nn2C)cc1	NIH3T3 tox 25µM, HEK cytotox inconclusive
CC(=O)c1ccc(NC(=O)NC[C@H]2C[C@@H]3CCN2C[C@@H]3c2cc(-c3ccco3)nc(C)n2)cc1	NIH3T3 tox inconclusive, HEK cytotox 79µM
Cc1ccc(C(=O)N2CCC3(CC2)c2nccn2-c2ccccc2CN3CC(C)C)cc1F	NIH3T3 tox 35µM, HEK cytotox 35µM, SNCA expr inhib inconclusive
COC[C@H]1CCCN1C[C@H]1CN2CC[C@H]1C[C@@H]2CNC(=O)c1ccc(N(C)C)cc1	NIH3T3 tox 71µM, HEK cytotox inconclusive
COc1cc2c(cc1OCC1CC1)NC(=O)C21CCN(C(=O)c2ccccc2)CC1	NIH3T3 tox inconclusive, HEK cytotox inconclusive
COC(=O)N1CCN(C(=O)Cc2ccc(Cl)c(Cl)c2)[C@@H](CN2CCCC2)C1	none (no result: NIH3T3 tox, HEK cytotox, Luciferase inh, hNpr1 antagonist, SNCA expr inhib)
Cc1cccc([C@H]2C[C@@H](O)[C@@H](O)[C@@H]2NCC2CCCC2)c1	NIH3T3 tox 89µM, HEK cytotox 50µM
C=CC(C)(C)c1[nH]c2cccc3c2c1C[C@@H]1[C@@H]3[C@@H](OC(C)=O)[C@H](C)CN1C	none (no result: NIH3T3 tox, HEK cytotox, Luciferase inh, hNpr1 antagonist, SNCA expr inhib)
O=S(=O)(NC[C@H]1C[C@@H]2CCN1C[C@@H]2CN1CCCC1)c1ccc(Cl)cc1	NIH3T3 tox 79µM, HEK cytotox inconclusive
COc1ccc(S(=O)(=O)NC[C@H]2C[C@@H]3CCN2C[C@@H]3CN(C)c2ccccc2)cc1	NIH3T3 tox 35µM, HEK cytotox inconclusive
CCN1CCN(C(=O)Cc2ccc(Nc3ncc(F)c(Nc4ccc(C(=O)Nc5ccccc5Cl)cc4)n3)cc2)CC1	SNCA viab count 23.8µM! (no result: NIH3T3 tox, HEK cytotox, Luciferase inh, hNpr1 antagonist)
Cc1nc(-c2cccs2)cc([C@H]2CN3CC[C@H]2C[C@@H]3CNC(=O)c2ccc(N(C)C)cc2)n1	NIH3T3 tox 22µM, HEK cytotox 35µM
COc1cc2c(cc1OCC1CCCC1)N([S+](=O)([O-])c1cccc(C(F)(F)F)c1)CC21CCN(CC(=O)O)CC1	NIH3T3 tox 40µM, HEK cytotox 45µM

Screens (PubChem BioAssay)
